{
  "source": "the supplement of paper PMC10338343",
  "note": "± gives the standard deviation.",
  "data": [
    {"tested_on": "MILI (PIWIL2) piRISC loaded with L1MC piRNA (26 nt)", "experiment": "pre-steady-state target cleavage rate (min^-1); guide: L1MC piRNA 5'p-UAACUAAAUACUAUGCAAGCUGUAGG; MIWI and MILI are mouse PIWI proteins and EfPiwi is from a freshwater sponge; tags in brackets are library labels; higher = faster piRNA-guided slicing of the target", "conditions": "auxiliary factor: 500 nM mouse GTSF1", "outline": "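In Cleave-'n-Seq, a transcribed, DNA-blocked target RNA library (0.1 nM) was combined with 1 nM active affinity-purified piRISC bearing one synthetic guide, with or without 500 nM GTSF1 partner protein. Reactions ran in HEPES–potassium acetate buffer at 33 °C for 0–8 or 0–960 min. Uncleaved targets were sequenced and normalised to depth and to weakly complementary targets, three trials were pooled, and k3 was capped at 0.0001 min^-1. The pre-steady-state cleavage rate was obtained by fitting a burst-and-steady-state model.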", "values": [
      {"sequence": "UCCUGGUACAGCUUGCAUUCUAUUUAGUUA", "pre-steady-state target cleavage rate": "0.0335 ± 0.018"},
      {"sequence": "UCCUGGAUGUGCUUGCAUAGUAAUUUGUUA", "pre-steady-state target cleavage rate": "0.0141 ± 0.0071"},
      {"sequence": "UCCUGGAUGUGCUUGCAUAGUUUAUAGUUA", "pre-steady-state target cleavage rate": "0.00502 ± 0.0041"},
      {"sequence": "UCCUGGAUGUCGUUGCAUAGUAUAUUGUUA", "pre-steady-state target cleavage rate": "0.0458 ± 0.017"},
      {"sequence": "UCCUGGUACACCUUGGAUAGUAUUUAGUUA", "pre-steady-state target cleavage rate": "0.223 ± 0.069"},
      {"sequence": "UCCUGGAUGUGCUUGCAUAGUAAUAAGUUA", "pre-steady-state target cleavage rate": "0.0448 ± 0.016"},
      {"sequence": "UCCUCCUACUCGUUGCAUAGUAUUUUCAAA", "pre-steady-state target cleavage rate": "0.0494 ± 0.013"},
      {"sequence": "UCCUGGAUGUCGAUGCAAAGUAUUAAGUUA", "pre-steady-state target cleavage rate": "0.00433 ± 0.0038"},
      {"sequence": "UCCUGGAUGUGCUUGCAUAGUAAAUAGUUA", "pre-steady-state target cleavage rate": "0.0601 ± 0.012"},
      {"sequence": "UCCUGGAUGUCCAUGCAUAGUAUUUACUUA", "pre-steady-state target cleavage rate": "0.0292 ± 0.0095"},
      {"sequence": "UCCUCCUACAGGAAGCAUAGUAUUUAGAAA", "pre-steady-state target cleavage rate": "0.107 ± 0.017"},
      {"sequence": "UCCUGGAUGUCGAAGCAUAGUAUUAUGUUA", "pre-steady-state target cleavage rate": "0.00859 ± 0.0044"},
      {"sequence": "UCCUGGAUGAGCUUGCAUUGAAUUUAGUUA", "pre-steady-state target cleavage rate": "0.00697 ± 0.0027"},
      {"sequence": "UCCUGCUACACCUUGCAUAGUAUUUACAAA", "pre-steady-state target cleavage rate": "0.144 ± 0.039"},
      {"sequence": "UCCUGGAUGUCCUUGGAUAGUAUUUACUUA", "pre-steady-state target cleavage rate": "0.014 ± 0.005"},
      {"sequence": "UCCUGGAUCAGCUUGCAAAGAAUUUAGUUA", "pre-steady-state target cleavage rate": "0.0118 ± 0.0054"},
      {"sequence": "UCCUGGUACAGCUUGCAUAGUAUAUAGAUA", "pre-steady-state target cleavage rate": "0.014 ± 0.0071"},
      {"sequence": "UCCUGGAUGUCGAAACAUAGUAUUUAGUUA", "pre-steady-state target cleavage rate": "0.0131 ± 0.004"},
      {"sequence": "UCCUGGAUGAGCUUGCAUAGUAUUCUAGUUA", "pre-steady-state target cleavage rate": "0.165 ± 0.029"},
      {"sequence": "UCCUGGAUCAGCAUCCAUAGUAUUUAGUUA", "pre-steady-state target cleavage rate": "0.103 ± 0.022"},
      {"sequence": "UCCUGGAUGUCCUUGCAUACUAUUAAGUUA", "pre-steady-state target cleavage rate": "0.0099 ± 0.0049"},
      {"sequence": "UCCUCCAUGAGCUUGCAUAGUAUUUUCAAA", "pre-steady-state target cleavage rate": "0.0168 ± 0.0069"},
      {"sequence": "UCCUGGAUCAGCUUGCAUAGAAAUUAGUUA", "pre-steady-state target cleavage rate": "0.0245 ± 0.0096"},
      {"sequence": "UCCUGCUACACGUUGCAUAGUAUUUUCAAA", "pre-steady-state target cleavage rate": "0.00757 ± 0.0052"}
    ]}
  ]
}
